# Data as given in the supplement of paper PMC10849652.
# The full data set covers some 8,800 targets. This sample favours those with a hit. About 0.5% of all pairs of compound and target were hits.
# Compound: c1ccc([C@@H]2C[C@H]2NC2CCNCC2)cc1
# Experiment: log2 fold change, soluble protein after heating vs DMSO (PISA); higher = thermal stabilisation; K562 lysate, 10 uM; active = over 0.2 and 3.5 SD of the protein, either way, in both replicates (recomputed)
# How it was run: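 Dounce homogenisation of K562 pellets in PBS pH 7.4 with 1 mM MgCl2 produced a crude extract, used at 1 mg/mL protein. Exposure to 10 μM compound lasted 30 min, and aliquots were then heated for 3 min across 48°C-58°C, pooled and brought to 0.5% NP-40 at 4°C. The supernatant after 21,000xg for 90 min was quantified by TMTpro 16plex LC-MS/MS with channel sums equalised. Duplicate values are given as log-two fold change in thermal stability relative to solvent controls.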
# Chain of UniProt P42574 (P42574 whole entry, looked up): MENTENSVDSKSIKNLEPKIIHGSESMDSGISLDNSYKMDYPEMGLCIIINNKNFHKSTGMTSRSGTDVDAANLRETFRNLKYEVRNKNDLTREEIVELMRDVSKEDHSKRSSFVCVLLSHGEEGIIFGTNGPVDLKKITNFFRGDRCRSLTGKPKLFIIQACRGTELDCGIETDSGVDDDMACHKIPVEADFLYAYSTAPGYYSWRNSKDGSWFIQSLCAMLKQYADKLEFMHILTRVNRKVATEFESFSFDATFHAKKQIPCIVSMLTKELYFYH
# Chain of UniProt Q86WR0 (Q86WR0 whole entry, looked up): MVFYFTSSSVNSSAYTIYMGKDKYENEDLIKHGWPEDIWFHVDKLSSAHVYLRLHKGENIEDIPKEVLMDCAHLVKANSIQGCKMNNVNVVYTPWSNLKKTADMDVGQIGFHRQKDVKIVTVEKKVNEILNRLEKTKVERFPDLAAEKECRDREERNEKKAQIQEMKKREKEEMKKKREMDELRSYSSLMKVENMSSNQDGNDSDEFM
# Chain of UniProt Q5BKX5 (Q5BKX5 whole entry, looked up): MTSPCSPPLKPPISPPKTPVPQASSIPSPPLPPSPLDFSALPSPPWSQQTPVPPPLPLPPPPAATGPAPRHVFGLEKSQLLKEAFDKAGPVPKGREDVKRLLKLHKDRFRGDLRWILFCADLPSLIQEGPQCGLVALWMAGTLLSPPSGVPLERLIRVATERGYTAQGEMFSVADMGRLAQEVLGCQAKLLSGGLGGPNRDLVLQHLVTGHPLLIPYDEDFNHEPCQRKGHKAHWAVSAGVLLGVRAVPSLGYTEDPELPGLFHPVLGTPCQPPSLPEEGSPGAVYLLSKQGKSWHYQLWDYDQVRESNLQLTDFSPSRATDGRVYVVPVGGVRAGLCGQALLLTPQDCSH
# Chain of UniProt Q96B23 (Q96B23 whole entry, looked up): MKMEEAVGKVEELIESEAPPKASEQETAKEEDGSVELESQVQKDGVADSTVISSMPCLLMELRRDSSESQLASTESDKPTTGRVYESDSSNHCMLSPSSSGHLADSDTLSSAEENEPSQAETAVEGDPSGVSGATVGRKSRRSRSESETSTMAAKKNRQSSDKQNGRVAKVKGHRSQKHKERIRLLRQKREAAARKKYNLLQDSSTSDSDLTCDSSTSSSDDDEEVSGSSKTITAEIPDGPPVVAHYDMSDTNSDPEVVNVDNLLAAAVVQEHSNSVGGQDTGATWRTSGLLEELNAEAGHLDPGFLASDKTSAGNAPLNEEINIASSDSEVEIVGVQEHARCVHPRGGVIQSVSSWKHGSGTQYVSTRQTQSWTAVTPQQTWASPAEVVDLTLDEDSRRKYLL
# Chain of UniProt Q9Y6H1 (Q9Y6H1 whole entry, looked up): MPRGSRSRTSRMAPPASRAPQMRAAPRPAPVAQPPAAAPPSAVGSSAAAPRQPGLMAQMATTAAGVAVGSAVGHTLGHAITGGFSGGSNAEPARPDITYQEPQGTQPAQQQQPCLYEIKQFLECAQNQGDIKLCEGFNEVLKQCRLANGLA
# Chain of UniProt P55211 (P55211 whole entry, looked up): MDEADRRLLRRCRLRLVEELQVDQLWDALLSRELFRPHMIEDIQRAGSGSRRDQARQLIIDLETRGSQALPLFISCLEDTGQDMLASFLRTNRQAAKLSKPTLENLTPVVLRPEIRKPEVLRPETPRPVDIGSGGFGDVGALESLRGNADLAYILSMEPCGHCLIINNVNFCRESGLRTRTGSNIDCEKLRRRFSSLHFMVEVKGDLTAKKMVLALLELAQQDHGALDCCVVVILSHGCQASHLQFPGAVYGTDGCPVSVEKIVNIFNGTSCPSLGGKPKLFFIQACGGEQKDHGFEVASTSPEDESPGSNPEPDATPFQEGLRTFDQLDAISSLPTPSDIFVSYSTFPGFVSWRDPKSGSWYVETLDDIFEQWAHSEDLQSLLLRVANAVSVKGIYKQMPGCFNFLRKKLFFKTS
# Chain of UniProt Q9H3K6 (Q9H3K6 whole entry, looked up): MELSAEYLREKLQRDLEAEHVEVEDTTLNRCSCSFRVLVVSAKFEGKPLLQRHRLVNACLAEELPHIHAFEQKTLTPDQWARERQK
# Chain of UniProt O60508 (O60508 whole entry, looked up): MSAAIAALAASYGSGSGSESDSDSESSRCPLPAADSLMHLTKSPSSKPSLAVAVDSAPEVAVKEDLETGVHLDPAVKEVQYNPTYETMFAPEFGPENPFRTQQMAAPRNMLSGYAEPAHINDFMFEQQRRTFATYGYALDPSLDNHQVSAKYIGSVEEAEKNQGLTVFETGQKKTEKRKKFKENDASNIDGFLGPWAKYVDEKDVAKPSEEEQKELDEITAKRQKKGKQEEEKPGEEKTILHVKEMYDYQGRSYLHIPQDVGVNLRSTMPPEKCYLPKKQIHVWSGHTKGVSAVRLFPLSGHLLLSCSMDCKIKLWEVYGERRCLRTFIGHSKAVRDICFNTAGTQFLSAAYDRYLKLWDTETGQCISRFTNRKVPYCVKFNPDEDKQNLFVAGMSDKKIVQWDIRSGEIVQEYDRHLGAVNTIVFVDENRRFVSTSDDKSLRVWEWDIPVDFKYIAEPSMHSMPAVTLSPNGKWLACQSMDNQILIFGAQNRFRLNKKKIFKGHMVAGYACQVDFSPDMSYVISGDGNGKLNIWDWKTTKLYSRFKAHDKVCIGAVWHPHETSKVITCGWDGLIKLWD
# Chain of UniProt O14965 (O14965 whole entry, looked up): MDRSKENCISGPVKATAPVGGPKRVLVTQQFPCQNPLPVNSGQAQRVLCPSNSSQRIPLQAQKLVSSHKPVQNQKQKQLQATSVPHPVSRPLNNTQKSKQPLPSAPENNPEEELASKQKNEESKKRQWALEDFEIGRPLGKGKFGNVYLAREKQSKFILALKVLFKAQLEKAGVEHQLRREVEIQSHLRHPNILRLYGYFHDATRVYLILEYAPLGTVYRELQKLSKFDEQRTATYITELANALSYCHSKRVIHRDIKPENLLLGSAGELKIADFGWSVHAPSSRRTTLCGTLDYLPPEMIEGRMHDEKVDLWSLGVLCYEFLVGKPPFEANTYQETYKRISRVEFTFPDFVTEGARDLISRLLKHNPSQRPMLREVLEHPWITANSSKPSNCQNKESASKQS
# Chain of UniProt P49589 (P49589 whole entry, looked up): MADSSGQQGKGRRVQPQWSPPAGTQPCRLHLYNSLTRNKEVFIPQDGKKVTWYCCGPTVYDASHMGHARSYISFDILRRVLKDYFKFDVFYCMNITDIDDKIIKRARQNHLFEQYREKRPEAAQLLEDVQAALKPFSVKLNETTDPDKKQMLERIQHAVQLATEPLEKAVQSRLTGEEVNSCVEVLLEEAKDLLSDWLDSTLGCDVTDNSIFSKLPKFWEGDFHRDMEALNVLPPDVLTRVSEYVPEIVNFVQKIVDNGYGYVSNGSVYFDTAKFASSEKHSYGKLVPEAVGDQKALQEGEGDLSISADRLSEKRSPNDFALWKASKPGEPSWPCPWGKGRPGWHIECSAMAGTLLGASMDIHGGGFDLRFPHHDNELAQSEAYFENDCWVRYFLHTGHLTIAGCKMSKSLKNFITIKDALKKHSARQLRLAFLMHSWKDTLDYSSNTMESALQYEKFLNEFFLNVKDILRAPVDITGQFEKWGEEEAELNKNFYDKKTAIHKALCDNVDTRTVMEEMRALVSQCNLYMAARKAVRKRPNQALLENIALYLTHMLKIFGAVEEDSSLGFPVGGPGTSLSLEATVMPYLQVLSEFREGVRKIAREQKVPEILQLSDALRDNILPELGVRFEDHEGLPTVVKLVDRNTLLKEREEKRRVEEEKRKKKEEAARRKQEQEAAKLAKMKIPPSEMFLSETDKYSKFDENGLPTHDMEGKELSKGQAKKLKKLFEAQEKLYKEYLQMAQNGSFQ
# Chain of UniProt P30307 (P30307 whole entry, looked up): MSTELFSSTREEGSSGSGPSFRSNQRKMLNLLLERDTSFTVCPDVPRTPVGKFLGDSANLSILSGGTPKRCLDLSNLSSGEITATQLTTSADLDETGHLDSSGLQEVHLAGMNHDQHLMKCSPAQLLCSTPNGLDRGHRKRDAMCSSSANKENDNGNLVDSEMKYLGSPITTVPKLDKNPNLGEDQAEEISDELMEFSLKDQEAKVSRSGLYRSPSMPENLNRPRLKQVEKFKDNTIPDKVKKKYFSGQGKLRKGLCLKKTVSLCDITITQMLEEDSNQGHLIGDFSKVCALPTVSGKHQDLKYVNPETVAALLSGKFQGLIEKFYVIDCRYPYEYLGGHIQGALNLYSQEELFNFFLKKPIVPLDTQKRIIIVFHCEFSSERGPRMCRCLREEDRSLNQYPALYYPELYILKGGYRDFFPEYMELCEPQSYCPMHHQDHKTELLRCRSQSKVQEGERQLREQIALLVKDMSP
# Chain of UniProt P21127 (P21127 whole entry, looked up): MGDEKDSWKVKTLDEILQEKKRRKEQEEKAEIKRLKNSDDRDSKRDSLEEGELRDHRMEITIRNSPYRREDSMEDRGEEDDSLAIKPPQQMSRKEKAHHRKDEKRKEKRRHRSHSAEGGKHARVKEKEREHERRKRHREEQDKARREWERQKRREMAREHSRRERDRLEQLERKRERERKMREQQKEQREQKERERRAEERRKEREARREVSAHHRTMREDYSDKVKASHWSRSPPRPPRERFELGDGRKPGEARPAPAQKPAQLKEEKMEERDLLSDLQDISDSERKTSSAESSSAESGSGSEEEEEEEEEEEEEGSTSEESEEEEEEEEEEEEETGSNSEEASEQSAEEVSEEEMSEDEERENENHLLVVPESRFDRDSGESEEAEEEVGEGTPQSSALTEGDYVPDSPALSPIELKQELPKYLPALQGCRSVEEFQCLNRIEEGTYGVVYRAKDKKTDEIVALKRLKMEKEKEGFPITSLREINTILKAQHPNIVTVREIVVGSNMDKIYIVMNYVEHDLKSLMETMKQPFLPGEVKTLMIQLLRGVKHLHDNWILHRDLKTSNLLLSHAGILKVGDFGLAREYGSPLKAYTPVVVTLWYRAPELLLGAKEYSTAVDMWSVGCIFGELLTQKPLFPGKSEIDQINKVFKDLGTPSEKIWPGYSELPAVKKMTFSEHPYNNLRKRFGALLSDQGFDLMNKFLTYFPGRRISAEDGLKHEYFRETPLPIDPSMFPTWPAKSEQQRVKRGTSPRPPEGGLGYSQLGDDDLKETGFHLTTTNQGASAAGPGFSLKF
row,Target,log2 fold change
1,ATP6V0A2 (UniProt Q9Y487),-0.114 (inactive)
2,CASP9 (UniProt P55211),-0.048 (inactive)
3,CCDC25 (UniProt Q86WR0),0.164 (inactive)
4,ATP5PF isoform 2 (UniProt P18859),0.228 (inactive)
5,ATG4A (UniProt Q8WYN0),-0.103 (inactive)
6,CARD9 (UniProt Q9H257),0.035 (inactive)
7,CAMKK2 (UniProt Q96RR4),-0.013 (inactive)
8,CDC25C (UniProt P30307),0.027 (inactive)
9,CHCHD2 (UniProt Q9Y6H1),-0.01 (inactive)
10,CASP3 (UniProt P42574),0.103 (inactive)
11,CDK5 (UniProt Q00535),-0.02 (inactive)
12,CARS isoform 3 (UniProt P49589),0.03 (inactive)
13,C18orf25 isoform 2 (UniProt Q96B23),-0.003 (inactive)
14,BRD3 (UniProt Q15059),-0.167 (inactive)
15,CDK11B (UniProt P21127),-0.001 (inactive)
16,CAPN15 (UniProt O75808),0.056 (inactive)
17,CASP6 (UniProt P55212),-0.005 (inactive)
18,CDK2 (UniProt P24941),-0.028 (inactive)
19,CHAF1A (UniProt Q13111),0.022 (inactive)
20,BOLA2 (UniProt Q9H3K6),0.078 (inactive)

row,Target,log2 fold change
1,ATG7 (UniProt O95352),0.044 (inactive)
2,BORCS5 (UniProt Q969J3),-0.011 (inactive)
3,C19orf54 (UniProt Q5BKX5),0.043 (inactive)
4,CAMK1 (UniProt Q14012),-0.047 (inactive)
5,CCNC (UniProt P24863),-0.129 (inactive)
6,BMS1 (UniProt Q14692),-0.029 (inactive)
7,BET1 (UniProt O15155),0.009 (inactive)
8,CHCHD4 isoform 2 (UniProt Q8N4Q1),-0.168 (inactive)
9,AURKA (UniProt O14965),-0.157 (inactive)
10,CDK1 (UniProt P06493),0.018 (inactive)
11,CCNYL1 (UniProt Q8N7R7),-0.079 (inactive)
12,BRD4 (UniProt O60885),-0.015 (inactive)
13,ATG4B (UniProt Q9Y4P1),0.051 (inactive)
14,CCAR2 (UniProt Q8N163),0.004 (inactive)
15,CEP120 (UniProt Q8N960),0.184 (inactive)
16,CDKN2AIP (UniProt Q9NXV6),-0.013 (inactive)
17,CDC40 (UniProt O60508),-0.03 (inactive)
18,AURKAIP1 (UniProt Q9NWT8),0.034 (inactive)
19,CARHSP1 (UniProt Q9Y2V2),0.005 (inactive)
